Most compounds without a hit are left out; they make up all but 21% or so of the library.
DT40 TDP1 CPT – DT40-hTDP1 cell growth loss with CPT. chicken DT40 Tdp1-/-;hTDP1 cells + 20 nM CPT, ATP luminescence, 48 h. Potency, µM (doses to about 46.2 µM), most hits filed as inhibitors. actives 12% (n = 420,000); note: nearly all actives have a fitted effect of over 55% in size
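Chicken DT40 Tdp1-/- cells stably complemented with human TDP1 were seeded at 400 cells/well in medium containing 20 nM camptothecin, exposed to pin-transferred compounds, and grown at 37 °C for at least 48 hr. Viability was read as ATP luminescence.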
IL-1B inflam inh – inflammasome signaling inhibition, IL-1 beta readout; actives 4.7% (n = 360,000); activity change, % at 57.5 µM; THP-1 LPS/ATP IL-1B secretion, AlphaLISA, 16 h; stronger effect = lower value; in the data active = activity change below about -50%; inconclusive = mostly about -30% to -49%
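THP-1 cells pretreated 1 hr with compounds (up to 57.5 uM final), then stimulated with LPS (250 ng/mL final) plus ATP (1.25 mM final); secreted IL-1B measured by AlphaLISA after 16 hr, decreased signal indicating inhibition.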
D3 ag – agonists of human D3 dopamine receptor. AID 652048. D3R DiscoveRx beta-arrestin cells, luminescence, 90 min. max activation, %. actives 0.58% (n = 410,000); in the data active = max activation above about 30%
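Agonist-mode cell screen: cells plated at 1500/well and incubated overnight at 37 °C, then exposed to library compounds for 90 min at 37 °C. Detection reagent was added for 30–60 min at room temperature, and luminescence was read.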
DT40 TDP1 no CPT – qHTS for Inhibitors of human tyrosyl-DNA phosphodiesterase 1 (TDP1): qHTS in cells in absence of CPT; actives 15% (n = 420,000); AID 686978, 2013; Potency, µM (series often up to 46.2 µM), usual class: inhibitors; DT40 Tdp1-/- hTDP1 cells, no CPT, ATP luminescence, 48 h; note: nearly all actives have a fitted effect of over 55% in size
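Readout: luminescence from CellTiter-Glo after 30 min in the dark at RT. Cells: DT40 Tdp1-/- with stable hTDP1, 400/well. Exposure: compounds alone, ≥48 hr, 37 °C.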
ClpP mod – qHTS Assay for Activators of ClpP | ATP-dependent Clp protease proteolytic subunit (Bacillus subtilis (strain 168)), P80244 | purified B. subtilis ClpP, FRET peptide cleavage, 20 min | Potency, µM (titrated, usually from 57.5 µM) | actives 1.9% (n = 340,000); active = well fitted falling curve with a large enough effect; inconclusive = small, poorly fitted or top-dose-only effect; inactive = no such curve, though single readings can be large or run the other way; note: the source files actives as falling curves though it sought activators and does not explain the sign; nearly all actives have a fitted effect of over 65% in size
Target sequence (P80244 whole entry, looked up): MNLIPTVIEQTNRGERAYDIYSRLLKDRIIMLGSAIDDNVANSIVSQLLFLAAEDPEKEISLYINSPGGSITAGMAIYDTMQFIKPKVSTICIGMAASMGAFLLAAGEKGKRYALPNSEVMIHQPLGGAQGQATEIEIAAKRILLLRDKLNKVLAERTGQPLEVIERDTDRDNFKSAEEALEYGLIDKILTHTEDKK
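FRET quenching reversal measured ClpP activation: 10 microg/mL B. subtilis ClpP at pH 8 with the FRET-FV decapeptide, read at 430 nm after 320 nm excitation. The 20-min minus 0-min signal was scaled between DMSO/no-enzyme wells and ADEP (5.8 microM final).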
D3 antag – D3 dopamine receptor (human) antagonism | P35462 | D3R cells, DiscoveRx beta-arrestin luminescence, antagonist mode; stronger effect = lower value | max response, negative = inhibition, % | actives 2.5% (n = 360,000); in the data active = max response below about -50%; inconclusive = no clear call, values can overlap the other calls
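Cells plated overnight at 1500 cells/well, then exposed to library compounds with dopamine controls for 90 minutes at 37 degrees C. DiscoveRx reagent added for 30–60 minutes at room temperature; luminescence read, quantitative HTS format.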
Large screens that a line does not name were inactive. Unless noted, calls come from the whole dose curve; as a rule, active = well fitted inhibition curve with a large enough effect; inconclusive = small, poorly fitted or top-dose-only effect; inactive = flat fitted curve, though single readings scatter.

CCCCN1C[C@H](Cc2ccccc2)[C@@H](CC(=O)Nc2ccccc2)C1=O	DT40 TDP1 CPT 16µM, DT40 TDP1 no CPT inconclusive
CC[N+](C)(C)CCN(Cc1ccc(Cl)cc1)c1ccccn1	DT40 TDP1 CPT 18µM, DT40 TDP1 no CPT 9.2µM, ClpP mod 28µM
CCCS(=O)(=O)c1nc(S(=O)(=O)c2ccc(C)cc2)c(N2CCCC2)s1	DT40 TDP1 CPT inconclusive, DT40 TDP1 no CPT inconclusive
Cc1ccc(/C=N/NC(=O)c2nnn(-c3nonc3N)c2C(C)C)s1	none
COc1ccccc1N(CC(=O)NC1CCCC1)S(=O)(=O)c1ccc(C)cc1	none (no result: ClpP mod)
CCNc1nc2cccnc2s1	none
O=C1C(=Cc2ccncc2)CCCc2ccccc21	DT40 TDP1 CPT 23µM, IL-1B inflam inh inconclusive, DT40 TDP1 no CPT 21µM
COC(=O)c1ccc2nc(-c3ccc(OC)c(OC)c3)c(Cc3cccc(F)c3)n2c1	DT40 TDP1 CPT 11.6µM, DT40 TDP1 no CPT 13µM
CCCCC1=CC2=C(c3ccco3)C(=O)C(C)(OC(=O)c3ccc(OC)cc3)C(=O)C2=CN1Cc1ccc2c(c1)OCO2 (stereo not drawn)	DT40 TDP1 CPT 9.2µM, IL-1B inflam inh inconclusive, DT40 TDP1 no CPT 13µM
COc1ccc(NC(=O)CCc2c(C)nc3c(-c4ccc(F)cc4)c(C)nn3c2C)c(OC)c1	DT40 TDP1 CPT 23µM, DT40 TDP1 no CPT 21µM (no result: IL-1B inflam inh, D3 antag)
COc1ccc(-n2[nH]c3c(cnc4ccccc43)c2=O)cc1	none
CCOC(=O)N1CCN(C(=O)c2ccc3c(c2)N(Cc2ccccc2F)C(=O)c2ccccc2S3=O)CC1 (stereo not drawn)	DT40 TDP1 CPT inconclusive, DT40 TDP1 no CPT inconclusive (no result: IL-1B inflam inh, D3 antag)
Cc1ccccc1Nc1cc(C(=O)NCC2CCCO2)c2ccccc2n1 (stereo not drawn)	DT40 TDP1 CPT 18.4µM, DT40 TDP1 no CPT inconclusive
Cn1c(=O)c2c(ncn2Cc2ccc(Cl)cc2)n(C)c1=O	DT40 TDP1 CPT 5.8µM, DT40 TDP1 no CPT 16.4µM
CCn1c(SCc2ccccc2Cl)nc2nc3c(cc2c1=O)CCCC3	DT40 TDP1 CPT 16µM, IL-1B inflam inh inconclusive, DT40 TDP1 no CPT 23µM
Cc1nc2c(C(=O)NCc3ccc4c(c3)OCO4)c[nH]n2c(=O)c1Cl	ClpP mod 32µM
CCOC(=O)C1CCN(C(=O)c2cc(-c3ccncc3)nc3ccccc23)CC1	DT40 TDP1 CPT inconclusive, DT40 TDP1 no CPT 20.6µM
COCCNc1oc(/C=C/c2ccc(F)cc2)nc1C#N	none (no result: IL-1B inflam inh, D3 antag)
CCOc1cccc(CN2CCCC(C(=O)c3cc(Cl)ccc3OC)C2)c1O (stereo not drawn)	DT40 TDP1 CPT inconclusive, IL-1B inflam inh -55, DT40 TDP1 no CPT inconclusive, D3 antag -106 (no result: ClpP mod)
COc1ccc2nc3oc(C(=O)N(C)c4ccc(Cl)cc4)cc3cc2c1	DT40 TDP1 no CPT inconclusive, ClpP mod inconclusive (no result: IL-1B inflam inh, D3 antag)
NCCCn1c(C(=O)c2ccc(Cl)cc2)c2ccc(C(F)(F)F)cc2[n+]1[O-]	DT40 TDP1 CPT inconclusive, DT40 TDP1 no CPT inconclusive
CCOc1ccc(NC(=O)c2cnc(N3CCCC3)nc2C)cc1	DT40 TDP1 no CPT inconclusive (no result: IL-1B inflam inh, D3 antag)
Cc1cc(C(C)(C)C)cc(C)c1C(=O)O	none
CC(N)c1csc(Nc2nncc3ccccc23)n1 (stereo not drawn)	DT40 TDP1 CPT inconclusive, IL-1B inflam inh -69.9, DT40 TDP1 no CPT inconclusive
CC1(C)OC2OC(C3COC(=O)O3)C(OC(=O)c3ccccc3)C2O1 (stereo not drawn)	none (no result: ClpP mod)
O=[N+]([O-])c1cc(S(=O)(=O)Nc2cccc(Cl)c2)ccc1N/N=C/c1ccc(N2CCOCC2)cc1	DT40 TDP1 CPT inconclusive, DT40 TDP1 no CPT 10µM

Compound activity as filed in PubChem.
